# Test results taken from PubChem BioAssay.
# What was measured:
# [1] = tested on: Human papillomavirus type 1a protein E7 (residues 44-93); experiment: small molecules binding HPV E7 44-93 – biochemical, small-molecule microarray, residues 44-93, 635 nm fluorescence, primary screen (AID 1108); settings: fluorescence 635 nm, higher = more signal;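 note: E7 fragment applied at 1 µg/mL in TBST for 1 h at 4 C; score combines spot fluorescence with its signal to noise ratio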
# [2] = hepatitis C replication reporter changes, two-sided – Huh7 cells, luciferase reporter, HCV replication inhibitor project, primary screen (AID 1109); settings: Huh7 HCV replicon luciferase reporter, 48 h; higher = more signal;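 note: huh7 hepatoma cells harbouring a luciferase neomycin HCV replicon reporter; luciferase luminescence as measure of HCV replicon replication; test concentration not given here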
# [3] = biological target: Left-right determination factor 2 (Homo sapiens) (UniProt O00292); experiment: small molecules binding LEFTY2 protein – biochemical, small-molecule microarray, 635 nm fluorescence scan, primary screen (AID 1110); settings: higher = more signal
# [4] = biological target: Calmodulin-1 (Homo sapiens) (UniProt P0DP23); experiment: small molecules binding calmodulin-1 with EGTA – biochemical, small-molecule microarray, Cy5-labelled CALM1, profiling panel (AID 1111); settings: Cy5-CALM1 binding fluorescence, higher = more signal;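 note: labelled calmodulin applied in Tris saline Tween buffer holding calcium plus EGTA and DTT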
# [5] = biological target: Calmodulin-1 (Homo sapiens) (UniProt P0DP23); experiment: small molecules binding Ca-loaded calmodulin-1 – biochemical, small-molecule microarray, Cy5-labelled CALM1, plus calcium, artefact control for SMM control-protein annotation, profiling panel (AID 1112); settings: Cy5-CALM1 binding fluorescence, higher = more signal;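 note: score merges spot fluorescence with signal to noise from triplicate slides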
# [6] = probe aWnt5a binding to arrayed compounds – biochemical, biotinylated probe, 635/667 nm fluorescence, primary screen (AID 1113); settings: small-molecule microarray, higher = more signal;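 note: score merges 667 nm fluorescence intensity with signal-to-noise per printed feature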
# [7] = probe aShh binding to arrayed compounds – biochemical, biotinylated probe, 635/667 nm fluorescence, primary screen (AID 1114); settings: small-molecule microarray, higher = more signal;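 note: probe is biotin-labelled aShh protein from a stem cell growth factor screen; measures binding of labelled protein to compounds printed on the slide; score merges feature fluorescence at 667 nm with signal-to-noise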
# [8] = probe aNog binding to arrayed compounds – biochemical, biotinylated probe, 635/667 nm fluorescence, primary screen (AID 1115); settings: small-molecule microarray, higher = more signal;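 note: probe is biotinylated aNog protein used at 0.15 µg/mL for 1 h at 4 C; z-score combines 667 nm fluorescence of each spot with its signal to noise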
# [9] = biological target: Torsin-1A-interacting protein 1 (Homo sapiens) (UniProt Q5JTV8); experiment: compound microarray binding of lysate hLAP1 – cell lysate, small-molecule microarray, COS7 lysate, 635/667 nm fluorescence, primary screen (AID 1116); settings: 635 nm fluorescence, higher = more signal
# [10] = biological target: Alpha-bungarotoxin (Bungarus multicinctus) (UniProt P60615); experiment: compounds binding labelled alpha-BTX control protein – biochemical, small-molecule microarray, Alexa647 label, 635/667 nm fluorescence, artefact control for SMM control protein annotation, profiling panel (AID 1117); settings: alpha-BTX-A647 binding fluorescence, higher = more signal
# Sequence of Alpha-bungarotoxin (Bungarus multicinctus) (P60615 whole entry, looked up): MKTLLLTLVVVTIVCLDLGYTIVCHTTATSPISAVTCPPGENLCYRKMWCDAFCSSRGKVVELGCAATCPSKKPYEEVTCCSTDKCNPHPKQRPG
# Sequence of Torsin-1A-interacting protein 1 (Homo sapiens) (Q5JTV8 whole entry, looked up): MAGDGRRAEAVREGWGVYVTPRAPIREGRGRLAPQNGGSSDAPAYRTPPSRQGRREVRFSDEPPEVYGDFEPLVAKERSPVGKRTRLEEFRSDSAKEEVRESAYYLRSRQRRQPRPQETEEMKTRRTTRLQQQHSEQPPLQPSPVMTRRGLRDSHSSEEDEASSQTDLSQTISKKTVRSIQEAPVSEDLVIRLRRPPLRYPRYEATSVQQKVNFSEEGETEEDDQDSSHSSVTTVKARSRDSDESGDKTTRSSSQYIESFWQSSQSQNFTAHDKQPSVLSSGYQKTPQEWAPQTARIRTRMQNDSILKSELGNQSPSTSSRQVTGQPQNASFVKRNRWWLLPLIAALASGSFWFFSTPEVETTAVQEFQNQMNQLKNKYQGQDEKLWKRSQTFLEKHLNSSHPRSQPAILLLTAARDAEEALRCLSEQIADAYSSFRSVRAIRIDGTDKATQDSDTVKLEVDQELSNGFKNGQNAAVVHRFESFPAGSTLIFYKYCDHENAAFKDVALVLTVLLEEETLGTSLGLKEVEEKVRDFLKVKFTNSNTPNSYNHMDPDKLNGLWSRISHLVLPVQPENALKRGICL
# Sequence of Left-right determination factor 2 (Homo sapiens) (O00292 whole entry, looked up): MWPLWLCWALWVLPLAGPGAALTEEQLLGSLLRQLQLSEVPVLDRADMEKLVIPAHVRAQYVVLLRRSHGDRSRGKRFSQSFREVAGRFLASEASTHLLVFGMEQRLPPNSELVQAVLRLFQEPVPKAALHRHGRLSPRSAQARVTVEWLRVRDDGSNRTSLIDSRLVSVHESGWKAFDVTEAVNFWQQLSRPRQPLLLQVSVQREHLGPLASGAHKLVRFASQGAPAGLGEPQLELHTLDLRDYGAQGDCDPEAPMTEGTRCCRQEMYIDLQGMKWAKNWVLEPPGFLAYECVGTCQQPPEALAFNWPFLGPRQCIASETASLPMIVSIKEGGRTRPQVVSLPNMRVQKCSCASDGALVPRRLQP
SMILES,composite z-score [1],z-score [2],composite z-score [3],composite z-score [4],composite z-score [5],composite z-score [6],composite z-score [7],composite z-score [8],composite z-score [9],composite z-score [10]
[N-]=[N+]=NCc1ccccc1C[C@@]1(C(=O)O)N=C(c2ccc(OCCCO)cc2)O[C@@H]1c1ccccc1CN=[N+]=[N-],1.39,-1.84,0.219,0.973,-0.0107,0.0676,0.0121,-0.56,0.74,1.27
CO[C@H]1O[C@H](CO)[C@@H](OC(=O)Nc2ccccc2)[C@@H]2OC(=O)[C@H](Cc3ccccc3)C/C=C/C[C@@H](Cc3ccccc3)C(=O)O[C@@H]12,1.04,-3.45,0.587,1.68,-0.123,-0.0545,0.0639,0.696,1.07,0.269
COC(=O)[C@@]1(Cc2ccccc2CN=[N+]=[N-])COC(c2ccc(OCCCO)cc2)=N1,-0.273,-0.221,-2.75,-0.759,0.0354,-0.292,1.69,0.199,0.202,3.02
C[N+](C)(C)CCCCCCNC(=O)[C@H]1C[C@H]2C(=O)NCC(=O)N2[C@H]1c1cccc(OCCO)c1,0.626,0.643,1.5,-0.748,-0.95,-0.096,-0.311,-0.231,0.509,0.355
COc1ccc(NC(=O)O[C@H]2[C@H](OC(=O)Nc3ccc4c(c3)OCO4)[C@H](OC(=O)Nc3ccc4c(c3)OCO4)[C@@H](OC)O[C@@H]2CO)cc1,1.08,0.0346,-0.0444,0.888,-0.958,-0.0643,0.0469,-0.147,0.94,0.425
CC(C)C[C@H]1NC(=O)[C@@]23C(=O)N[C@@H](Cc4ccccc4)C2[C@H](C)[C@@]2(C)O[C@H]2C3/C=C/C/C=C\CNC(=O)[C@@H]2CCCN2C1=O (stereo not given in full),0.612,-0.0034,0.459,-0.0621,-0.576,-0.0704,0.111,0.283,0.268,0.288
CC(=O)NCCCC[C@@H]1NC(=O)[C@H]2C[C@@H](C(=O)NCCCCCC[N+](C)(C)C)[C@@H](c3ccc(O)cc3)N2C1=O,1.4,1.38,0.62,-0.183,-0.906,-0.107,-0.153,0.762,0.611,0.472
[N-]=[N+]=NCc1ccccc1[C@@H]1OC(c2ccc(OCCCO)cc2)=N[C@]1(Cc1ccccc1)C(=O)NCc1ccccc1,1.28,-2.34,0.0086,1.87,0.237,0.0495,0.0181,-0.489,1.12,0.688
C=CCC(OC(C)=O)[C@@H]1[C@@H](N(Cc2ccc(-c3cccc(C(F)(F)F)c3)o2)C(=O)Cc2ccc(OC)cc2)c2cc(OCCCO)ccc2N1C(=O)c1ccc2ccccc2n1 (stereo not given in full),-0.551,0.185,-0.323,-0.698,-0.605,-0.0017,-0.0904,0.227,-0.366,-0.362
CC(C)(C)OC(=O)CC[C@]1(C(N)=O)N=C(c2ccc(OCCCO)cc2)O[C@H]1c1ccccc1CN=[N+]=[N-],0.6,1.46,-0.63,2.67,1.73,-0.096,0.84,-0.143,2.26,1.46
Cc1ccc(S[C@]2(C(=O)NC3CC3)CC(=O)N(Cc3cc(C(F)(F)F)cc(C(F)(F)F)c3)[C@@H]2c2ccc(CO)cc2I)cc1,0.769,-1.67,-0.175,0.102,-0.213,0.472,-0.19,1.65,0.0541,0.665
O=C1O[C@@H](c2ccccc2)[C@@H](c2ccccc2)N2[C@@H](c3ccc(O)cc3)[C@]3(C(=O)Nc4ccc(C#CC5=CCCCC5)cc43)[C@@H](C(=O)N3CCCCCCC3)[C@H]12,1.38,-1.46,0.455,1.61,0.485,0.654,2.04,2.52,3.16,2.25
COC(=O)C(CC#Cc1ccc2c(c1)[C@]1(C(=O)N2)[C@H](c2ccc(O)cc2)N2[C@H](c3ccccc3)[C@H](c3ccccc3)OC(=O)[C@H]2[C@@H]1C(=O)N1CCc2cc(OC)c(OC)cc2C1)C(=O)OC,0.85,-0.163,0.737,0.267,-0.521,0.324,0.383,-0.23,1.25,1.55
COC(=O)[C@@]1(Cc2ccc(F)cc2)[C@H]2c3cc(C(=O)N(C)C)n(CCn4cc([N+](=O)[O-])nc4C)c3C[C@H]2CN1C(=O)c1ccccc1,0.81,-0.112,-0.831,0.892,0.378,-0.003,0.631,1.08,1.49,0.0533
C=CCC(OC(C)=O)[C@@H]1[C@@H](N(Cc2ccc(-c3ccccc3)cc2)C(=O)c2cccc3ccccc23)c2cc(OCCCO)ccc2N1C(=O)c1ccc2ccccc2c1 (stereo not given in full),0.403,-0.464,-0.0981,0.187,0.188,-0.0685,-0.399,-0.258,-0.0482,0.971
CCC(CC)C(O)C1C=CC2C(=O)N(C)C(=O)C2N1N1CCCCC1 (stereo not given),1.43,-0.481,0.692,1.68,-0.263,0.0229,0.0381,1.57,0.103,1.2
CN1C(=O)[C@]2(CCS(=O)(=O)c3ccccc3)N=C(c3ccc(OCCCO)cc3)O[C@@H]2c2ccccc21,1.5,-2.63,-0.249,1.11,-0.545,-0.0704,-0.0119,-0.122,0.0996,0.836
O=c1cccc(-c2ccccc2C(F)(F)F)o1,-0.438,-0.445,-0.747,-0.294,0.243,0.421,0.417,1.08,-0.211,-0.678
CCOC(=O)C1=C[C@@H](C(C)(C)C)N(S(=O)(=O)c2ccc(C)cc2)[C@H]1c1ccccc1Cl,0.694,-1.8,0.633,1.95,0.84,0.1,-0.177,0.527,1.13,1.73
C=CCC(OC(C)=O)[C@@H]1[C@@H](N(Cc2cc3ccccc3o2)C(=O)c2cccc3ccccc23)c2cc(OCCCO)ccc2N1C(=O)c1ccc2ccccc2c1 (stereo not given in full),-0.0617,-0.0143,-0.338,-0.0758,0.63,0.0047,-0.138,-0.12,0.414,0.0671
COCC1=C([C@H](O)CCc2ccccc2)[C@H](CO)n2c(=O)n(-c3ccccc3)c(=O)n2C1,-0.253,-0.482,0.292,-0.357,-0.764,-0.175,-0.0553,-0.0927,-0.103,-0.349
COc1ccc(CCNC(=O)[C@@H]2c3ccccc3C(=O)N(CC34CC5CC(CC(C5)C3)C4)[C@H]2c2ccc(CO)cc2)cc1,1.29,-2.34,0.453,1.67,0.576,-0.0286,0.0381,-0.338,0.321,0.664
CC(C)CNC(=O)[C@@H]1c2ccccc2C(=O)N(CC23CC4CC(CC(C4)C2)C3)[C@H]1c1ccc(CO)cc1,1.34,-1.05,0.0408,0.725,0.769,-0.0685,0.14,-0.436,0.862,1.15
CC(C)CNC(=O)[C@@H]1c2ccccc2C(=O)N(Cc2ccccc2)[C@H]1c1ccc(CO)cc1,0.93,0.372,-1.35,-0.148,-0.202,-0.253,-0.1,0.127,0.936,-0.865
CCOC(=O)C[C@H]1[C@H](OC(=O)c2ccc(-c3ccccc3)cc2)[C@@H](NC(=O)CC(C)C)c2cc(OCCCO)ccc2N1C(=O)Cc1ccc(OC)cc1,0.157,-1.84,0.141,1.05,0.335,-0.0523,-0.2,-0.126,0.418,0.446
CN1C(=O)C2C=CC(C(O)c3ccc(-c4ccccc4)s3)N(Nc3ccccc3)C2C1=O (stereo not given),0.965,-0.593,0.0874,1.41,0.186,-0.0103,0.296,1.49,1.07,2
